We go through 86 molecules from PubChem BioAssay AID492964 (The Scripps Research Institute Molecular Screening Center, 2010).

Out of some 1,800 compounds screened, about 880 (49%) were called active. So high a share suggests a set chosen from earlier hits. These entries were drawn from the full list. Unmarked numbers belong to inactive results. Cut-off read from the data, not from the text of the source: active = inhibition above about 55%; inactive = the rest.

For the assay, the target named is Orexin/Hypocretin receptor type 1 (Homo sapiens) (UniProt O43613). Briefly: HCRTR1 receptor blockers, retested hits – cell-based, HTRF, confirmation (AID 492964).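 Note: CHO cells expressing OX1R stimulated with orexin A at about EC80; 0% = agonist challenge alone and 100% = reference antagonist.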 To be noted: OX1R-expressing cells, HTRF antagonist assay; at 6.6 µM; hits give high values.
Orexin/Hypocretin receptor type 1 (Homo sapiens), sequence (O43613 whole entry, looked up): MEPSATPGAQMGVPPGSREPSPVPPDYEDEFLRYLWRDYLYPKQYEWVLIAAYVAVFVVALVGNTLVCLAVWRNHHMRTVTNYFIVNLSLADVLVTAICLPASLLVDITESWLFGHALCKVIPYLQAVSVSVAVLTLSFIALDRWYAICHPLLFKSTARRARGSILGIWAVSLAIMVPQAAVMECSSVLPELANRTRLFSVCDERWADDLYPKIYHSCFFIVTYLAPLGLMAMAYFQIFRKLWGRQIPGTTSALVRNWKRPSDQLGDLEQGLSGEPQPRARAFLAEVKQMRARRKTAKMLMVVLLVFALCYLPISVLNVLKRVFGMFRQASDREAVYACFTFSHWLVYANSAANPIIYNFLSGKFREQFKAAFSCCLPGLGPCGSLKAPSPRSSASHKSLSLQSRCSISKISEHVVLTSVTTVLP
For `c1ccc(-c2nc(NCc3ccco3)c3ccccc3n2)cc1`, the inhibition was 64% (active).

Consider `Nc1ccc2nc3c(=O)[nH]c(=S)[nH]c3nc2c1`, for which the inhibition was 47.3%.

Take `COc1cc2ccccc2cc1C(=O)Nc1ccc(N2CCOCC2)cc1`: the inhibition is 56.8% (active).

Regarding `COc1ccccc1N1CC(C(=O)Nc2ccc(S(=O)(=O)N3CCOCC3)cc2)CC1=O` (stereo unspecified), the inhibition was 16.2%.

In the case of `C[n+]1ccccc1C1CCCC/C1=N\Nc1ccc([N+](=O)[O-])cc1[N+](=O)[O-]` (stereo unspecified), the inhibition was 35.2%.

As to `Cc1cc(C(=O)NC2CCCc3c2cnn3-c2cccc(C)c2C)c(C)o1` (stereo unspecified), the inhibition was 63.8% (active).

For `O=C(Nc1ccccc1Cl)/C(Cl)=C(\Cl)S(=O)c1ccccc1` (stereo unspecified), the inhibition is 89.9% (active).

As to `CN1CCN(/N=C/c2ccc(-c3ccc([N+](=O)[O-])cc3)o2)CC1`, the inhibition was 26.4%.

For `CCn1c(SCC(=O)c2ccc3ccccc3c2)nnc1-c1cccs1`, the inhibition is 81.2% (active).

Take `CC(=O)c1cccc(NC(=O)C2CCCN2S(=O)(=O)c2cccc3nsnc23)c1` (stereo unspecified): the inhibition was 101% (active).

As to `COc1ccc(S(=O)(=O)NC(C)c2ccccc2)cc1C(=O)N1CCCCC1` (stereo unspecified), the inhibition is 72.9% (active).

Turning to `Cc1cc(-c2ccc(C)c(S(=O)(=O)NC(C)Cc3ccco3)c2)on1` (stereo unspecified), the inhibition is 30.2%.

Regarding `Cc1cc(=O)oc(C)c1C(=O)NCCN(C)Cc1ccccc1`, the inhibition is 12.3%.

For `Cc1ccc2c(c1)nnc1nnc(SCC(=O)O)n12`, the inhibition was 63.9% (active).

On to `COC(=O)c1sccc1NC(=O)CSc1ccccc1NS(=O)(=O)c1cc(Cl)ccc1Cl`, for which the inhibition was 67.1% (active).

Take `S=c1[nH]nc(-c2cc(-c3ccccc3)n[nH]2)n1/N=C/c1c2ccccc2cc2ccccc12`: the inhibition is 60% (active).

On to `COc1ccc2sc(-c3ccc(N(C)C)cc3)c(C#CCO)c2c1`, for which the inhibition is 62.2% (active).

On to `Cn1cnnc1Sc1ccc(S(C)(=O)=O)cc1[N+](=O)[O-]`, for which the inhibition is 42.5%.

Consider `Cn1c(N)c(C(=O)COC(=O)c2ccc3ccccc3c2)c(=O)n(C)c1=O`, for which the inhibition is 63.3% (active).

With `O=C(CN1C(=O)c2cccc3cccc(c23)C1=O)N1CCCCC1`, the inhibition was 33.8%.

For the molecule `O=C(O)CCC(=O)Nc1nc2ccc([N+](=O)[O-])cc2s1`, the inhibition is 50.8%.

Turning to `CSCCC(NC(=O)c1cc([N+](=O)[O-])cc([N+](=O)[O-])c1)c1nc2ccccc2[nH]1` (stereo unspecified), the inhibition is 46.4%.

For `Cc1cccc(NC(=O)Nc2cccc(Oc3c(F)c(F)c(F)c(F)c3F)c2)c1`, the inhibition is 35.4%.

Regarding `COc1cc(OC)c(NC(=O)c2ccc(Br)o2)cc1Cl`, the inhibition is 66.4% (active).

As for `CCOc1cc(/C=C(\C#N)c2nc(-c3cccs3)c(NC(C)=O)s2)ccc1O`, the inhibition was 73.3% (active).

On to `COc1ccc(N2CC(C(=O)NCCN3C(=O)S/C(=C\c4cccnc4)C3=O)CC2=O)c(OC)c1` (stereo unspecified), for which the inhibition was 106% (active).

In the case of `O=C(/C=C/c1ccco1)Nc1cccc(-c2nc3ccccc3[nH]2)c1`, the inhibition was 59% (active).

Regarding `CCn1c(=N)c(C(=O)NCCCOC)cc2c(=O)n3cccc(C)c3nc21`, the inhibition was 47.5%.

Regarding `Cc1oc2c(c1C(=O)N1CCOCC1)C(=O)c1ccccc1C2=O`, the inhibition is 78.8% (active).

`COC(=O)CNC(=O)c1ccc2c(c1)S(=O)(=O)c1ccccc1C2=O`: the inhibition is 63% (active).

Consider `Cc1c(/C=N\NC(=O)c2cc3ccccc3o2)c2ccccc2n1C`, for which the inhibition is 83.1% (active).

As for `CC(=O)N/N=C/c1cc2c(cc1[N+](=O)[O-])OCO2`, the inhibition is 34.2%.

Take `O=C(Nc1ccc2sc3ccccc3c(=O)c2c1)c1ccccc1Cl`: the inhibition is 95.8% (active).

As for `C/C(N)=C(/C#N)C(=O)COC(=O)c1cc(-c2ccc(C)cc2)nc2ccccc12`, the inhibition was 27.5%.

As to `COc1cc(C(=S)N2CCOCC2)cc(OC)c1OC(=O)c1ccc([N+](=O)[O-])cc1[N+](=O)[O-]`, the inhibition is 88.1% (active).

As for `CC(=O)Oc1ccc(C(C)=O)c2c1OCCO2`, the inhibition was 19.2%.

As for `Cc1ccc([C@@H]2CC=C(C(=O)O)[C@H](c3cccc(Cl)c3)N2S(=O)(=O)c2ccc(C)cc2)cc1`, the inhibition was 82.8% (active).

With `CC(C)(C)NC(=O)CN(C(=O)c1csnn1)c1ccccc1-c1ccccc1`, the inhibition was 55.5% (active).

Regarding `COc1ccc(N(C)C(=O)CCS(=O)(=O)c2cccc3nsnc23)cc1`, the inhibition was 38.3%.

Regarding `CCOc1ccc(NC(=O)CCS(=O)(=O)c2cccc3nsnc23)cc1`, the inhibition was 31.9%.

For `Cc1cccc(NS(=O)(=O)c2cccc(C(=O)NNC(=O)c3ccccc3O)c2)c1`, the inhibition is 30.5%.

In the case of `COCCNC(=O)Nc1ccc2nc(-c3ccco3)c(-c3ccco3)nc2c1`, the inhibition is 32.4%.

With `COc1ccc(CCNC(=O)/C(C#N)=C2\N=C(NC(=O)c3cccs3)c3ccccc32)cc1`, the inhibition is 19.5%.

Take `Cc1cccn2c(=O)c3cc(C#N)c(=NC(=O)c4cccnc4)n(CC4CCCO4)c3nc12` (stereo unspecified): the inhibition was 44.2%.

In the case of `O=C(N/N=C/c1sc(N2CCCCC2)nc1-c1cccs1)c1cccnc1`, the inhibition is 89.2% (active).

Take `COc1cccc(/C=N/Nc2cc(C)nc(-c3ccccc3O)n2)c1O`: the inhibition is 92.3% (active).

As for `CC(NC(=O)c1cccc2ccccc12)c1ccc2c(c1)CCCC2` (stereo unspecified), the inhibition was 64.9% (active).

In the case of `O=C(N/N=C/c1c(Cl)[nH]c2ccccc12)c1sc2ccccc2c1Cl`, the inhibition is 92.5% (active).

In the case of `COc1ccc(CCn2c(NCCCN3CCOCC3)nc3c2c(=O)[nH]c(=O)n3C)cc1`, the inhibition is 15.3%.

With `N#CC(=C1SC=CS1)c1nc(-c2ccccc2)cs1`, the inhibition is 92.5% (active).

For the molecule `O=C(Nc1nnc(-c2ccccc2)o1)c1cc(-c2cccs2)nc2ccccc12`, the inhibition is 75.6% (active).

Consider `COc1cccc(N=c2oc3c(C)ncc(CO)c3cc2C(N)=O)c1`, for which the inhibition is 51.7%.

Consider `CCn1c(C)nc2c1C(=O)c1ccccc1C2=O`, for which the inhibition was 69.9% (active).

Consider `COCCCNC(=S)NC(=O)c1ccc([N+](=O)[O-])cc1`, for which the inhibition is 50.2%.

For `Cc1ccccc1S(=O)(=O)N1[C@@H](c2cccc(Cl)c2)C(C(=O)O)=CC[C@H]1c1ccc(Cl)cc1`, the inhibition was 87.4% (active).

Regarding `Nc1nc(COC(=O)CCC(=O)c2ccc(Cl)cc2)nc(Nc2ccccc2)n1`, the inhibition was 38.7%.

As to `COc1cccc(/C=N/NC(=O)c2[nH]nc3c2CCc2ccccc2-3)c1O`, the inhibition is 55% (active).

On to `COc1cccc(/C=C/c2ccc3ccccc3n2)c1OC(C)=O`, for which the inhibition was 37.3%.

Turning to `CCC(=O)N(C)C(c1ccccc1Cl)c1nnnn1-c1c(C)cccc1C` (stereo unspecified), the inhibition was 64% (active).

In the case of `COc1ccc2[nH]c(=O)c(CNc3ccc(C)c(C)c3)cc2c1`, the inhibition was 31.3%.

For the molecule `CCOc1ccc(/C=C/C(=O)OCC(=O)c2ccccc2OC)cc1OC`, the inhibition was 58.8% (active).

In the case of `O=C(c1ccncc1)c1ccc([N+](=O)[O-])cc1`, the inhibition is 53.2%.

Regarding `O=C(OC1CCOC1=O)c1ccc(-c2nc3ccccc3s2)s1` (stereo unspecified), the inhibition is 98.5% (active).

Regarding `Nc1[nH][nH]c(=O)c1N=Nc1ccc2c(c1)OCO2`, the inhibition is 34.5%.

For the molecule `CCOc1ccc(CCNC(=O)C(CC)n2nc(C)n3c(cc4sccc43)c2=O)cc1OCC` (stereo unspecified), the inhibition was 81.6% (active).

In the case of `CN(C(=O)CSc1nnc(-c2n[nH]c3ccccc23)o1)c1ccccc1`, the inhibition is 35%.

As for `CC(C)(C)NC(=O)Cn1cnc2cc([N+](=O)[O-])ccc2c1=O`, the inhibition was 43.3%.

On to `CC(=O)Nc1ccc(Nc2c([N+](=O)[O-])cc(S(C)(=O)=O)cc2[N+](=O)[O-])cc1`, for which the inhibition was 46.9%.

Take `COc1cccc(C(=O)NC(=O)Nc2nc(C)cc(C(F)(F)F)n2)c1`: the inhibition was 57.7% (active).

Turning to `C=CCn1c(SCC(=O)Nc2nc3ccccc3s2)nnc1-c1ccccc1O`, the inhibition is 76.1% (active).

In the case of `O=C(NC(Cc1c[nH]c2ccccc12)C(=O)N/N=C/c1ccc(Br)cc1)c1cccs1` (stereo unspecified), the inhibition was 81.2% (active).

Regarding `O=C(Nc1cccc2cccnc12)c1cccc(N2C(=O)CCC2=O)c1`, the inhibition was 86.1% (active).

For the molecule `N#C/C(=C1\CCCN1)c1nc(-c2ccccc2)cs1`, the inhibition was 94% (active).

On to `Nc1nc(-c2sc3nc4c(cc3c2N)CCCC4)nc(N2CCOCC2)n1`, for which the inhibition was 94.8% (active).

Regarding `COC(=O)N/N=C/c1c[n+]([O-])c2ccccc2[n+]1[O-]`, the inhibition was 69.1% (active).

Take `Cc1ccc(Nc2nc(CSc3nnnn3-c3ccccc3)cc(=O)[nH]2)cc1`: the inhibition is 22.3%.

Regarding `O=C(NCc1ccco1)C1CCCN(S(=O)(=O)c2cccc3nonc23)C1` (stereo unspecified), the inhibition was 16.2%.

On to `CCn1c(O)c(N=NC2=NC(=O)CS2)c2cc(C)ccc21`, for which the inhibition was 28.9%.

Regarding `CC(C)CC[n+]1ccn(C2=C([O-])c3ccccc3C(=O)/C2=N\S(=O)(=O)c2ccccc2)c1`, the inhibition was 51.6%.

Turning to `O=C(Nc1nnc(C2=COCCO2)o1)c1ccc([N+](=O)[O-])s1`, the inhibition was 49.7%.

Turning to `N#Cc1nc(-c2cccc3ccccc23)oc1N`, the inhibition was 60.8% (active).

As for `Cc1cc(C)cc(NC(=O)C2CCCN2S(=O)(=O)c2cccc3cccnc23)c1` (stereo unspecified), the inhibition was 88.2% (active).

In the case of `NS(=O)(=O)c1ccc(CCNC(=O)c2ccc([N+](=O)[O-])cc2[N+](=O)[O-])cc1`, the inhibition was 84.6% (active).

Consider `O=C(Oc1ccccc1C(=S)N1CCCCC1)c1cc([N+](=O)[O-])cc([N+](=O)[O-])c1`, for which the inhibition is 35.2%.

`O=C(Cc1ccccc1)N1CCN(S(=O)(=O)c2ccc([N+](=O)[O-])cc2)CC1`: the inhibition is 61.2% (active).

As for `COc1ccc2oc(=O)c(C(=O)NCc3ccccn3)cc2c1`, the inhibition was 35.8%.
